Assay [1] deals with High affinity nerve growth factor receptor (Homo sapiens) (UniProt P04629). The note with it: at 1 µM.
The target of assay [2] is BDNF/NT-3 growth factors receptor (Homo sapiens) (UniProt Q16620). As to conditions: at 0.1 µM.
Assay [3] has the same target. As to conditions: at 1 µM.
For assay [4], the target named is NT-3 growth factor receptor (Homo sapiens) (UniProt Q16288). The note with it: at 0.1 µM.
Assay [5] shares this target. As to conditions: at 1 µM.
The target of assay [6] is T1, Tyrosine-protein kinase TXK (Homo sapiens) (UniProt P42681).
T1 sequence (whole entry): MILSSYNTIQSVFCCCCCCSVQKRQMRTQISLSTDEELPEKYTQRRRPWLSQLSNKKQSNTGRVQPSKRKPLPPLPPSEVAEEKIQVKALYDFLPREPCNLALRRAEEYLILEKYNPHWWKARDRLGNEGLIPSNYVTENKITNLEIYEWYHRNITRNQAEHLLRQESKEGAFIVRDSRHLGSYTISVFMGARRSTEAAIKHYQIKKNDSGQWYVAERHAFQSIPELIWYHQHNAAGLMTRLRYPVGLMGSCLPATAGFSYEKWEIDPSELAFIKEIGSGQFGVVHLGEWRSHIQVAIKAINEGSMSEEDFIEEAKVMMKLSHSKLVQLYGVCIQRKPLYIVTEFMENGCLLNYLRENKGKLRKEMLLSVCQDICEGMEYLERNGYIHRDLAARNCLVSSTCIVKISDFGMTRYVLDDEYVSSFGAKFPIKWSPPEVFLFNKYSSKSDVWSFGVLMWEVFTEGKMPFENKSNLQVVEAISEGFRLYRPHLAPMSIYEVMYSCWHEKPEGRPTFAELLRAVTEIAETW
As to conditions: at 0.1 µM.

The target in assay [7] is T1, Tyrosine-protein kinase TXK (Homo sapiens). As to conditions: at 1 µM.
For assay [8], the target named is Non-receptor tyrosine-protein kinase TYK2 (Homo sapiens) (UniProt P29597). As to conditions: at 0.1 µM.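 Further: each value is a mean of the inhibition readings.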
The target of assay [9] is T2, Dual specificity protein kinase TTK (Homo sapiens) (UniProt P33981).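 Further: reported figures are mean TTK inhibition at 1 µM.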
T2 sequence (whole entry): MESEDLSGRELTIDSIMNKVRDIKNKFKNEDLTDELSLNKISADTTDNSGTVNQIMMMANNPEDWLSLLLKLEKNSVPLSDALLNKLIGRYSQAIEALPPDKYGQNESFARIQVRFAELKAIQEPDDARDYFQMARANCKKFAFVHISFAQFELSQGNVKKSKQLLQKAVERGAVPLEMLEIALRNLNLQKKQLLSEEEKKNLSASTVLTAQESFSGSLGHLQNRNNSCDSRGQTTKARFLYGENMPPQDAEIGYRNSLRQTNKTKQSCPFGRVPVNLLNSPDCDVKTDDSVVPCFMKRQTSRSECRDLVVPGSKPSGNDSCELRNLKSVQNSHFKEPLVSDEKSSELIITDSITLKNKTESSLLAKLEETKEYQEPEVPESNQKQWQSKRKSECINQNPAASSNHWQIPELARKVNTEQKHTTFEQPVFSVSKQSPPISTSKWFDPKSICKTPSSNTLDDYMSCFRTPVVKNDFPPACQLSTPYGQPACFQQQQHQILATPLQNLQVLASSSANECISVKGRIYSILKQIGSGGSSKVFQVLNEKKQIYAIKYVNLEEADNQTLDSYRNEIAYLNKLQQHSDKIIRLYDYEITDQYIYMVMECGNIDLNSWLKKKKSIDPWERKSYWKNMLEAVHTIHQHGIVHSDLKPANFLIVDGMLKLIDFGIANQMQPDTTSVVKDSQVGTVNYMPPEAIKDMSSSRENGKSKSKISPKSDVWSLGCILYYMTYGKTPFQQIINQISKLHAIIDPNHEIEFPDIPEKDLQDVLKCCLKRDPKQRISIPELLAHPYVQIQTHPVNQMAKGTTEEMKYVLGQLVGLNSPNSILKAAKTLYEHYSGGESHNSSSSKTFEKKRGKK
The note with it: at 1 µM.

In assay [10] the target is T3, Aurora kinase A (Homo sapiens) (UniProt O14965).
T3 sequence (whole entry): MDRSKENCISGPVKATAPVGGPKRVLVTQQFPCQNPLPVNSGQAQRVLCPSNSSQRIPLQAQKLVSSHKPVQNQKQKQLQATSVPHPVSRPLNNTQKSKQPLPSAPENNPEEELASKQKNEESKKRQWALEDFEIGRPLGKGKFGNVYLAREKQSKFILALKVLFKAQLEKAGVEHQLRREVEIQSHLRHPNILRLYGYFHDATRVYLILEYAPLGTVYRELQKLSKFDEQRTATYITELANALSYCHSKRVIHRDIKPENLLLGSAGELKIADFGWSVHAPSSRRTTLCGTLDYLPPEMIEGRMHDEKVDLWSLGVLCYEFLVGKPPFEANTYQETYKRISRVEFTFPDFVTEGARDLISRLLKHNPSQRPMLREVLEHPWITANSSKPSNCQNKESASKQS
As to conditions: at 0.1 µM.

Assay [11] concerns the target T3, Aurora kinase A (Homo sapiens). The note with it: at 1 µM.
Assay [12] addresses Aurora kinase B (Homo sapiens) (UniProt Q96GD4). As to conditions: at 0.1 µM.
Assay [13] has the same target. The note with it: at 1 µM.
In assay [14] the target is T4, Aurora kinase C (Homo sapiens) (UniProt Q9UQB9).
T4 sequence (whole entry): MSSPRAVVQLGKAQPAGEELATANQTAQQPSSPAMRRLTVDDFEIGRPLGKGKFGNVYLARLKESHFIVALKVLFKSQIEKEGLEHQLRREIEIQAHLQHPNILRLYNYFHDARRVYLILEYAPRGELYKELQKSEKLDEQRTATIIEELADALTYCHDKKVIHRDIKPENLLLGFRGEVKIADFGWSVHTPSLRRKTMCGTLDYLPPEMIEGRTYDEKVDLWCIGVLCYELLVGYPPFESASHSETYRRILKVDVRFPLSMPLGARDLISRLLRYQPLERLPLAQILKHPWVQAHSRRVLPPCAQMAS
As to conditions: at 0.1 µM.

The target in assay [15] is T4, Aurora kinase C (Homo sapiens). The note with it: at 1 µM.
Assay [16] deals with Serine/threonine-protein kinase 10 (Homo sapiens) (UniProt O94804). The note with it: at 0.1 µM.
Chain of Serine/threonine-protein kinase 10 (Homo sapiens) (O94804 whole entry, looked up): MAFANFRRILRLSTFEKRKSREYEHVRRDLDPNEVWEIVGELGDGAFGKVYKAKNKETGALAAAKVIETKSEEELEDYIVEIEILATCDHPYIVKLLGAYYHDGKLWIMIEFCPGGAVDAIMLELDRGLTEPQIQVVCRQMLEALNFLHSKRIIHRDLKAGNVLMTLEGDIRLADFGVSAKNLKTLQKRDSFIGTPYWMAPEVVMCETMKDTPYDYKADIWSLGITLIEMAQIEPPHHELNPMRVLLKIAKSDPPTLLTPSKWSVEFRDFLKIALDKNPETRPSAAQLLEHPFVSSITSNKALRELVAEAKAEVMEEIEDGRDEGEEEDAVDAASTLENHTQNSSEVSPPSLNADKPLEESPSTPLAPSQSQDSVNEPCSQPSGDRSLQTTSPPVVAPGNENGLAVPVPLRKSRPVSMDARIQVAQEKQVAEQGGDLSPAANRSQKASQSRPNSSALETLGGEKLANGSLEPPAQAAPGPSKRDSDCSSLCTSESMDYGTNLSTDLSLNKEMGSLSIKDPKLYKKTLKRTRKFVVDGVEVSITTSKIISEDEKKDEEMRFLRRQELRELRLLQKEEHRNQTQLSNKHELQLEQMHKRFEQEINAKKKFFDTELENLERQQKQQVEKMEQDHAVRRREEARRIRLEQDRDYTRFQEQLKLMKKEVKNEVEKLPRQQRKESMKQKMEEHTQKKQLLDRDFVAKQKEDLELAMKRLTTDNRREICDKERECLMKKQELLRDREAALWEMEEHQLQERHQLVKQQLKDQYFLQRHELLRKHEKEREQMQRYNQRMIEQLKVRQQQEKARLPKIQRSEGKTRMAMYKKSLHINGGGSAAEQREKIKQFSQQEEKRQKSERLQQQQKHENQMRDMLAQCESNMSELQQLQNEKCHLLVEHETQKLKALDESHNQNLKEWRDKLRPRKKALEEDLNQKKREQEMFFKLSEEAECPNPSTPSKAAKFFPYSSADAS
For assay [17] the target is unchanged. As to conditions: at 1 µM.
For assay [18], the target named is T5, Mitogen-activated protein kinase kinase kinase kinase 2 (Homo sapiens) (UniProt Q12851).
T5 sequence (whole entry): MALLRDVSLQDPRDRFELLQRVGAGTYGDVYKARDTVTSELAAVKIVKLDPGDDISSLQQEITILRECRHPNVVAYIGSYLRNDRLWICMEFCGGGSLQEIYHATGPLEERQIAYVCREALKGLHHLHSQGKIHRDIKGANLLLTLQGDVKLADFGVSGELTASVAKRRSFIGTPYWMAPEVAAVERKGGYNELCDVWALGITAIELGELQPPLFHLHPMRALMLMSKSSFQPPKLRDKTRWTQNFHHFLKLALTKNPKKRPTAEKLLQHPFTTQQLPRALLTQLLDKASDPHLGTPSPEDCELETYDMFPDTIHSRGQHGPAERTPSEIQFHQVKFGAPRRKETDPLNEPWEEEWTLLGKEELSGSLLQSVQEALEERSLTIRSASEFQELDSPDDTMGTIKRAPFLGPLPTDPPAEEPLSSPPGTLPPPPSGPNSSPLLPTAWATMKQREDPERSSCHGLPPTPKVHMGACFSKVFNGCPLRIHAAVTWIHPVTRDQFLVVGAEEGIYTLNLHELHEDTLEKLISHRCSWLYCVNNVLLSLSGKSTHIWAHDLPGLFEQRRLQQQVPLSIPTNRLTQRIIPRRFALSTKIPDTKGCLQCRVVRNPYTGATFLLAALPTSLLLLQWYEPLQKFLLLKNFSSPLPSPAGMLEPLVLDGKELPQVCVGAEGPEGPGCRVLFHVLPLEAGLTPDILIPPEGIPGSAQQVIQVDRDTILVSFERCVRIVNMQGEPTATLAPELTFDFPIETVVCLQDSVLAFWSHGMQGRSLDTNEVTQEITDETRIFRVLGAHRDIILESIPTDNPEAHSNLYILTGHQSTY
The note with it: at 0.1 µM.

Assay [19] addresses T5, Mitogen-activated protein kinase kinase kinase kinase 2 (Homo sapiens). The note with it: at 1 µM.
The target of assay [20] is Mitogen-activated protein kinase kinase kinase kinase 4 (Homo sapiens) (UniProt O95819). As to conditions: at 0.1 µM.
Chain of Mitogen-activated protein kinase kinase kinase kinase 4 (Homo sapiens) (O95819 2-1239 limits assumed): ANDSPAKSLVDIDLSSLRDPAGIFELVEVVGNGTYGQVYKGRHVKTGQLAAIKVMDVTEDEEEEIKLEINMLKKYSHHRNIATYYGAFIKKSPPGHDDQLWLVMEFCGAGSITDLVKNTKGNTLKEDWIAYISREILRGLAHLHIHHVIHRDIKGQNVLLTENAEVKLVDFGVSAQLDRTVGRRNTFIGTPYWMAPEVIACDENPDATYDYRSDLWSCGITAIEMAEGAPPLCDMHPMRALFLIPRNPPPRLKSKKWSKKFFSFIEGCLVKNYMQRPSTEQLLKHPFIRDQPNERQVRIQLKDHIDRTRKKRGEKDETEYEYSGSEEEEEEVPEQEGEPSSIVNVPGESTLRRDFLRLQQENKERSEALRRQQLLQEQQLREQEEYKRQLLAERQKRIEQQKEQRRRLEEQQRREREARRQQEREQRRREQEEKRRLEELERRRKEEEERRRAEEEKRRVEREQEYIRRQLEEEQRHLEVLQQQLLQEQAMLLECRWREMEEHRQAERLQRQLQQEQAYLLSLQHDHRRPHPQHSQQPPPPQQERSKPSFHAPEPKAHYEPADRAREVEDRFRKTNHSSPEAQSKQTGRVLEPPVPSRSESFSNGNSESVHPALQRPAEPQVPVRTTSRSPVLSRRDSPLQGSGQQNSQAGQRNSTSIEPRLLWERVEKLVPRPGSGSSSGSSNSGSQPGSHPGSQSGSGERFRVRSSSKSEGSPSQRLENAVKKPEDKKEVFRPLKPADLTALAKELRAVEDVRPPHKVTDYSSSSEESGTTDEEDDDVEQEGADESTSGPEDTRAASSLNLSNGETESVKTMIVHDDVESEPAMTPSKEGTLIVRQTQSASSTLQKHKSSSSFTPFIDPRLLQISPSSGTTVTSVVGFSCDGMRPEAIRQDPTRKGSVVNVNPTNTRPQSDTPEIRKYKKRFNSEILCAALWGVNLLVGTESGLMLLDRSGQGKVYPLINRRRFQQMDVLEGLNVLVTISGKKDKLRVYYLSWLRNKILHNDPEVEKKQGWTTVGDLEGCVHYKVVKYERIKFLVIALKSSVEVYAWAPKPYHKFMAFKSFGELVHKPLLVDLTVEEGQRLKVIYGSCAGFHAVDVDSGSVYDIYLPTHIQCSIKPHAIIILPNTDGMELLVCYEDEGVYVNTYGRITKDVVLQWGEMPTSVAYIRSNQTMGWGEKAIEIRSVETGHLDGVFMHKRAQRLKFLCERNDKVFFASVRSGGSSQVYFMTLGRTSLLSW

The values below come from ChEMBL document CHEMBL1961873, “Compounds: GSK PKIS; Assays: Nanosyn kinase panel” (2012).

SMILES strings stand for the structures.

In general, inhibition refers to the change of the read-out against control, counted positive when it falls.

Chain of High affinity nerve growth factor receptor (Homo sapiens) (P04629 33-796 limits assumed): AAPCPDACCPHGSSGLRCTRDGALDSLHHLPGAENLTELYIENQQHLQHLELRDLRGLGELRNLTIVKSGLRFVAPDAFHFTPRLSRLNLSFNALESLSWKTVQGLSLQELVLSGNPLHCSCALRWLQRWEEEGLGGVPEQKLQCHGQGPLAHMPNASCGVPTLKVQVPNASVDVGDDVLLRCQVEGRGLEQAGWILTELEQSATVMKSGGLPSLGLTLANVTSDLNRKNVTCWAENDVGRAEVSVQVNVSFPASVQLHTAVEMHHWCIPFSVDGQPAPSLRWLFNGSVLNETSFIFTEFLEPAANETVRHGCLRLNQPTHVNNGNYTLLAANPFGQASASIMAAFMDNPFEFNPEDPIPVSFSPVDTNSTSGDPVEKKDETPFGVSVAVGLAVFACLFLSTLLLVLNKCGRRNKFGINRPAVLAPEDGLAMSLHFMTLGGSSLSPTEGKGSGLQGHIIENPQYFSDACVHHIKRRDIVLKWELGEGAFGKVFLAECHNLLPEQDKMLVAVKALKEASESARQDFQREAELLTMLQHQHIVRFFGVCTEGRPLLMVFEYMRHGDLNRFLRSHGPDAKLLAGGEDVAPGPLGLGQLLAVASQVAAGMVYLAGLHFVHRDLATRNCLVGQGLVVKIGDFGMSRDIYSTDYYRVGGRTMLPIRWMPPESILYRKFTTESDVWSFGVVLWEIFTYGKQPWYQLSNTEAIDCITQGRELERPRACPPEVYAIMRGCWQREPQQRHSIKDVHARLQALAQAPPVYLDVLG
Chain of Aurora kinase B (Homo sapiens) (Q96GD4 whole entry): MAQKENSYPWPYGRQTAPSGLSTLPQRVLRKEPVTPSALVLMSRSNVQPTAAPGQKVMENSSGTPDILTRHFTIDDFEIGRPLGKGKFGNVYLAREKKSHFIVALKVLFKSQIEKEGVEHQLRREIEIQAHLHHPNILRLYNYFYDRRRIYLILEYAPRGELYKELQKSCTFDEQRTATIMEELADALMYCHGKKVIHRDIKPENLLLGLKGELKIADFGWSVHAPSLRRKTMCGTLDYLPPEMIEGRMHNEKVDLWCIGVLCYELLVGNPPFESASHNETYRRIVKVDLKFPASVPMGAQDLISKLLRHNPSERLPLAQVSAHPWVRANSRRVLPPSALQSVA
Chain of NT-3 growth factor receptor (Homo sapiens) (Q16288 32-839 limits assumed): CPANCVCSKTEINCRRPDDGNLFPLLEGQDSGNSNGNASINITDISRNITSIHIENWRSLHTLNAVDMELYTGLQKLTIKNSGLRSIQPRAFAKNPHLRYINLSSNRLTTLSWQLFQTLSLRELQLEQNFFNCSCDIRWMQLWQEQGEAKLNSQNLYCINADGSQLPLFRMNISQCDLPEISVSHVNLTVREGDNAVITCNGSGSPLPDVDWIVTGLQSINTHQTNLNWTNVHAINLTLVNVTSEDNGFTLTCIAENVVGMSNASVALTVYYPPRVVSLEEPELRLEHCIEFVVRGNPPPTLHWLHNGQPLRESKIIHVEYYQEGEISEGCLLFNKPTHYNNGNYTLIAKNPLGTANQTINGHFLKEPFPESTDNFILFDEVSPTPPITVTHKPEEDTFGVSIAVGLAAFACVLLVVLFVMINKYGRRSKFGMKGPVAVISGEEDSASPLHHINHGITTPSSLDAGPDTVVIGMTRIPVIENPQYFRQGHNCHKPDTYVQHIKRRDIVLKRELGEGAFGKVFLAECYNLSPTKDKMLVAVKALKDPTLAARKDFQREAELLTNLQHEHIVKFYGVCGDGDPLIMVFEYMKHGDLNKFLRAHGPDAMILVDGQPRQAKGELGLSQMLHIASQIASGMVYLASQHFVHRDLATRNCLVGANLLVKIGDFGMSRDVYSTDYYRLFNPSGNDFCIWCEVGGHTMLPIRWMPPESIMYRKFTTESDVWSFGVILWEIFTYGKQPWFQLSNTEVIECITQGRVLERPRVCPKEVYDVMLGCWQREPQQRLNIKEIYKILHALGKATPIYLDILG
Chain of BDNF/NT-3 growth factors receptor (Homo sapiens) (Q16620 32-822 limits assumed): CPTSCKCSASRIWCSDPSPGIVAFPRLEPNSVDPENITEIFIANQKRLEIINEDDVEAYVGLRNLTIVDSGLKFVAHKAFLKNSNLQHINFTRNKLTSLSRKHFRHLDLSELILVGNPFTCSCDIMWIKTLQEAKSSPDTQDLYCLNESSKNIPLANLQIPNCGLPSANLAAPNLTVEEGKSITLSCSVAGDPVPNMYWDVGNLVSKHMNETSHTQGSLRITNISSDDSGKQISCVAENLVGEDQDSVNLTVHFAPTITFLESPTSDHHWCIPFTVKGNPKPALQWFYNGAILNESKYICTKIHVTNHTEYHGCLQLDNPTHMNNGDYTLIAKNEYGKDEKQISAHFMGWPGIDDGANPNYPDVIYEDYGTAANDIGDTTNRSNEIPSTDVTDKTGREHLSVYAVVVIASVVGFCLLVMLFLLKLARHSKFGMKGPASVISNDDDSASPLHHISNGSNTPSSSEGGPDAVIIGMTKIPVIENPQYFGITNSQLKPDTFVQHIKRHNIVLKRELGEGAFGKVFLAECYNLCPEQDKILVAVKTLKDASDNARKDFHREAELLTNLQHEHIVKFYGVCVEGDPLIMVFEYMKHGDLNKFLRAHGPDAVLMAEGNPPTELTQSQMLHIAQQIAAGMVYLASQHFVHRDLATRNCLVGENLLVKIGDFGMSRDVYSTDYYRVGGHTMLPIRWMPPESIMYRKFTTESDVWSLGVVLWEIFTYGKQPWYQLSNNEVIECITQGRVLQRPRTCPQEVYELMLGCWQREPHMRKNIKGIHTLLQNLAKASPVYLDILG

Regarding `COc1cc(Nc2ncc3c(C)nc(-c4cccc(C(F)(F)F)c4)n3n2)cc(OC)c1OC`, the inhibition in [1] turned out to be 7.83%; in assay [2] it was 4.54%; in [3], 16.5%; in assay [4], 4.76%; in [5] it was 11%; in [6], 3.45%. The inhibition in assay [7] is 16.6%; in assay [8], -1.61%; in assay [9], 14.4%; in [10], 2.65%; in assay [11] it was 36.2%; in [12] it was 4.06%. The inhibition in assay [13] was 14.4%; in assay [14], 1.2%; in assay [15] it was 11.3%; in [16], 6.36%; in [17], 12.5%; in assay [18], -0.1%. For the same compound, the inhibition in [19] was found to be 7.98%; in [20] it was 11.3%.

As for `Cc1ccc(C(=O)NC(C)C)cc1-c1ccc(C(=O)NCC2CC2)cc1`, the inhibition was 0.4% in [1]; -1.41% in [2]; 0.73% in assay [3]; 0.1% in assay [4]; 1.79% in assay [5]; -1.45% in assay [6]. Moreover, the inhibition in [7] is -1.03%; in assay [8], 1.94%; in assay [9], -5.81%; in assay [10], -3.2%; in [11], -2.53%; in assay [12], -0.47%. Further, the inhibition in assay [13] is 2.24%; in assay [14], -0.96%; in assay [15], 1.27%; in [16], -2.21%; in assay [17], -5.65%; in assay [18], -0.39%. Further, the values for the inhibition in assay [19] and in assay [20] were 1.59% and -2.82%, respectively.

On to `CCS(=O)(=O)c1ccc(OC)c(Nc2ncc(-c3ccccc3Cl)o2)c1`, for which the inhibition in assay [1] turned out to be 5.58%; in assay [2] it was 1.97%; in assay [3] it was 8.35%; in assay [4], 3.33%; in assay [5] it was 12.5%; in [6] it was 1.52%. The inhibition was 10.3% in assay [7]; -3.24% in assay [8]; 9.34% in assay [9]; 1.49% in assay [10]; 10.9% in assay [11]; -1.57% in assay [12]. Also, the inhibition is 5.12% in assay [13]; 1.38% in [14]; -2.79% in assay [15]; 2.59% in assay [16]; 6.5% in [17]; 0.68% in assay [18]. Further, the inhibition was determined as 5.1% in assay [19] and 4.85% in [20].

For `NC(=O)Cc1ccccc1Oc1nccc(-c2c(-c3ccc(F)cc3)ncn2C2CCNCC2)n1`, the inhibition came to 1.31% in [1]; 0.02% in assay [2]; 0.58% in assay [3]; 0.22% in assay [4]; 0.96% in assay [5]; 3.01% in assay [6]. Also, the inhibition in assay [7] is 4.27%; in assay [8], -1.14%; in assay [9], 7.71%; in assay [10], 1.9%; in assay [11] it was 0.49%; in [12], 2.8%. Further, the inhibition in assay [13] is 1.02%; in assay [14], -0.43%; in assay [15] it was 8.16%; in assay [16], 3.78%; in assay [17] it was 5.45%; in assay [18], 0.65%. In addition, the inhibition in [19] worked out at 3.36%; in assay [20], 5.19%.

Regarding `COc1ccc(C2=C(N3CCc4ccccc43)C(=O)NC2=O)cc1`, the inhibition came out at 3.66% in assay [1]; 3.2% in assay [2]; 2.97% in assay [3]; 3.23% in [4]; 3.14% in assay [5]; 3.28% in assay [6]. The inhibition in assay [7] was 4.15%; in [8], -3.26%; in assay [9], 5.34%; in assay [10], 1.27%; in [11], 12.5%; in assay [12], 0.57%. The inhibition in assay [13] was 5.83%; in assay [14], 1.68%; in [15] it was -3.65%; in [16], 4.19%; in [17] it was 10.4%; in assay [18] it was 0.85%. Besides, the inhibition in [19] came to 4.95%; in [20], 6.97%.

In the case of `NS(=O)(=O)c1ccc(N/N=C2\C(=O)Nc3ccc(C(=O)NCCCn4ccnc4)cc32)cc1`, the inhibition was found to be 12% in [1]; 9.05% in assay [2]; 43.2% in [3]; 9.74% in assay [4]; 44.2% in assay [5]; 3.46% in [6]. For the same compound, the inhibition in [7] is 4.42%; in assay [8], -2.26%; in assay [9], 71.3%; in [10] it was 5.44%; in assay [11], 49.9%; in assay [12], 1.38%. Further, the inhibition amounted to 17.8% in assay [13]; 3.31% in [14]; 23.2% in assay [15]; 6.25% in assay [16]; 12.2% in assay [17]; 3.32% in assay [18]. In addition, the inhibition in assay [19] turned out to be 8.35%; in [20], 10.8%.
